Screen size: about 5,500 compounds; about 2,000 (36%) were called active. Roughly 18% stayed inconclusive and do not appear here. No stated cut-off is given here; in the data, active means normalized growth mostly below about 0.91 (no sharp cut-off); inconclusive means no clear call, values can overlap the other calls; inactive means mostly above about 0.92. This is one part of the list.
Assay: chemical genetic growth profiling, strain panel (AID 1159580);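 further: tested at 20 µM; growth read once vehicle control cultures reached saturation at 30 °C; 1 = growth at the plate median or of vehicle wells; lower values mean less growth of the strain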
Conditions: growth OD

Measured: normalized growth

COc1cc(O)ccc1C(C)=O
inactive: S. cerevisiae deletion strains, locus YJR043C, strain POL32, active compounds read low 0.977 | S. cerevisiae deletion strains, locus YJR066W, strain TOR1, active compounds read low 0.957 | S. cerevisiae deletion strains, locus YJR075W, strain HOC1, active compounds read low 0.966 | S. cerevisiae deletion strains, locus YKL009W, strain mrt4, active compounds read low 0.999 | S. cerevisiae deletion strains, locus YKL068W, active compounds read low 0.974 | S. cerevisiae deletion strains, locus YKL085W, strain MDH1 (second series), active compounds read low 0.986 | S. cerevisiae deletion strains, locus YKL085W, strain MDH1, active compounds read low 0.986 | S. cerevisiae deletion strains, locus YKL160W, strain elf1, active compounds read low 1.02 | S. cerevisiae deletion strains, locus YKL190W, strain CNB1, active compounds read low 0.995 | S. cerevisiae deletion strains, locus YKR001C, strain vps1, active compounds read low 0.975 | S. cerevisiae deletion strains, locus YKR026C, strain gcn3, active compounds read low 1.03 | S. cerevisiae deletion strains, locus YKR091W, strain srl3, active compounds read low 1.02 | S. cerevisiae deletion strains, locus YLL001W, strain dnm1, active compounds read low 1.03 | S. cerevisiae deletion strains, locus YLL026W, active compounds read low 1.01 | S. cerevisiae deletion strains, locus YLL041C, strain sdh2, active compounds read low 1.01 | S. cerevisiae deletion strains, locus YLR027C, strain aat2, active compounds read low 1.01 | S. cerevisiae deletion strains, locus YLR039C, strain RIC1, active compounds read low 0.977 | S. cerevisiae deletion strains, locus YLR058C, strain SHM2, active compounds read low 0.954 | S. cerevisiae deletion strains, locus YLR102C, strain apc9, active compounds read low 0.98 | S. cerevisiae deletion strains, locus YLR113W, strain HOG1, active compounds read low 1.01 | S. cerevisiae deletion strains, locus YLR221C, strain rsa3, active compounds read low 1.03 | S. cerevisiae deletion strains, locus YLR258W, strain gsy2, active compounds read low 1.02 | S. cerevisiae deletion strains, locus YLR262C, strain YPT6 (second series), active compounds read low 1.03 | S. cerevisiae deletion strains, locus YLR262C, strain YPT6, active compounds read low 0.899 | S. cerevisiae deletion strains, locus YLR268W, strain sec22, active compounds read low 1.04 | S. cerevisiae deletion strains, locus YLR320W, strain mms22, active compounds read low 1.03 | S. cerevisiae deletion strains, locus YLR330W, strain CHS5, active compounds read low 0.991 | S. cerevisiae deletion strains, locus YLR342W, strain FKS1 (second series), active compounds read low 1.07 | S. cerevisiae deletion strains, locus YLR342W, strain FKS1, active compounds read low 1.03 | S. cerevisiae deletion strains, locus YLR357W, strain rsc2, active compounds read low 1.01 | S. cerevisiae deletion strains, locus YLR370C, strain arc18, active compounds read low 1.02 | S. cerevisiae deletion strains, locus YLR371W, strain rom2, active compounds read low 0.973 | S. cerevisiae deletion strains, locus YLR384C, strain iki3, active compounds read low 1.05 | S. cerevisiae deletion strains, locus YLR418C, strain cdc73, active compounds read low 0.973 | S. cerevisiae deletion strains, locus YML016C, strain PPZ1, active compounds read low 0.989 | S. cerevisiae deletion strains, locus YML032C, strain rad52, active compounds read low 0.951 | S. cerevisiae deletion strains, locus YML120C, strain ndi1, active compounds read low 1.02 | S. cerevisiae deletion strains, locus YML124C, strain tub3, active compounds read low 0.997 | S. cerevisiae deletion strains, locus YMR058W, strain fet3, active compounds read low 1.03 | S. cerevisiae deletion strains, locus YMR078C, strain ctf18, active compounds read low 0.99 | S. cerevisiae deletion strains, locus YMR125W, strain sto1, active compounds read low 1.03 | S. cerevisiae deletion strains, locus YMR129W, active compounds read low 1.02 | S. cerevisiae deletion strains, locus YMR205C, strain PFK2, active compounds read low 1.04 | S. cerevisiae deletion strains, locus YMR223W, strain ubp8, active compounds read low 0.979 | S. cerevisiae deletion strains, locus YMR231W, strain pep5, active compounds read low 1.01 | S. cerevisiae deletion strains, locus YMR263W, strain SAP30, active compounds read low 0.985 | S. cerevisiae deletion strains, locus YMR307W, strain GAS1, active compounds read low 0.997 | S. cerevisiae deletion strains, locus YNL067W, strain RPL9B, active compounds read low 0.981 | S. cerevisiae deletion strains, locus YNL071W, strain lat1, active compounds read low 1.02 | S. cerevisiae deletion strains, locus YNL153C, strain GIM3, active compounds read low 0.961 | S. cerevisiae deletion strains, locus YNL183C, strain NPR1, active compounds read low 0.968 | S. cerevisiae deletion strains, locus YNL209W, strain ssb2, active compounds read low 1.02 | S. cerevisiae deletion strains, locus YNL233W, strain BNI4, active compounds read low 0.975 | S. cerevisiae deletion strains, locus YNL248C, strain rpa49, active compounds read low 1.02 | S. cerevisiae deletion strains, locus YNL250W, strain rad50, active compounds read low 0.974 | S. cerevisiae deletion strains, locus YNL271C, strain bni1, active compounds read low 0.988 | S. cerevisiae deletion strains, locus YNL298W, strain CLA4, active compounds read low 0.981 | S. cerevisiae deletion strains, locus YNL307C, strain MCK1, active compounds read low 0.992 | S. cerevisiae deletion strains, locus YNL322C, strain KRE1 (second series), active compounds read low 1.02 | S. cerevisiae deletion strains, locus YNR049C, strain mso1, active compounds read low 1.02 | S. cerevisiae deletion strains, locus YNR052C, strain pop2, active compounds read low 0.983 | S. cerevisiae deletion strains, locus YOL012C, strain htz1 1.92 | S. cerevisiae deletion strains, locus YOL147C, strain pex11, active compounds read low 1 | S. cerevisiae deletion strains, locus YOR001W, strain rrp6, active compounds read low 1.01 | S. cerevisiae deletion strains, locus YOR061W, strain CKA2, active compounds read low 0.96 | S. cerevisiae deletion strains, locus YOR069W, strain VPS5, active compounds read low 0.999 | S. cerevisiae deletion strains, locus YOR070C, strain gyp1, active compounds read low 1.02 | S. cerevisiae deletion strains, locus YOR080W, strain dia2, active compounds read low 1.02 | S. cerevisiae deletion strains, locus YOR083W, strain WHI5, active compounds read low 1.03 | S. cerevisiae deletion strains, locus YOR106W, strain vam3, active compounds read low 1.02 | S. cerevisiae deletion strains, locus YOR136W, strain idh2, active compounds read low 0.995 | S. cerevisiae deletion strains, locus YOR144C, strain elg1, active compounds read low 0.986 | S. cerevisiae deletion strains, locus YOR184W, strain ser1, active compounds read low 0.971 | S. cerevisiae deletion strains, locus YOR231W, strain MKK1, active compounds read low 1.02 | S. cerevisiae deletion strains, locus YOR265W, strain rbl2, active compounds read low 1.02 | S. cerevisiae deletion strains, locus YOR270C, strain vph1, active compounds read low 1.04 | S. cerevisiae deletion strains, locus YOR290C, strain snf2, active compounds read low 1.01 | S. cerevisiae deletion strains, locus YOR316C, strain cot1, active compounds read low 0.98 | S. cerevisiae deletion strains, locus YPL051W, strain arl3, active compounds read low 1.02 | S. cerevisiae deletion strains, locus YPL055C, strain LGE1, active compounds read low 0.957 | S. cerevisiae deletion strains, locus YPL078C, strain atp4, active compounds read low 1.02 | S. cerevisiae deletion strains, locus YPL106C, strain sse1, active compounds read low 1.01 | S. cerevisiae deletion strains, locus YPL240C, strain hsp82, active compounds read low 1.01 | S. cerevisiae deletion strains, locus YPL256C, strain CLN2, active compounds read low 1.04 | S. cerevisiae deletion strains, locus YPR119W, strain clb2, active compounds read low 0.984 | S. cerevisiae deletion strains, locus YPR141C, strain kar3, active compounds read low 0.976 | S. cerevisiae deletion strains, locus YPR163C, strain tif3, active compounds read low 0.978 | S. cerevisiae deletion strains, locus YPR167C, strain met16, active compounds read low 0.983 | S. cerevisiae deletion strains, strain wtn01, active compounds read low 1.02 | S. cerevisiae strains, strain wild type, active compounds read low 0.997
